Compound activity deposited in PubChem by National Center for Advancing Translational Sciences (NCATS).
Compounds with a hit are over-represented: about 7.9% of the library has one in this group of screens.
HCV inh: qHTS Assay for Inhibitors of Hepatitis C Virus (HCV); Huh7.5.1 HCVcc-Cre infection, luciferase reporter, 44 h; Potency, µM (titrated, usually from 41.8 µM), without a hit: top-dose activity change, negative = inhibition, most hits filed as inhibitors; 340,000 compounds, 3.4% hits; active = well fitted inhibition curve with a large enough effect; inconclusive = small, poorly fitted or top-dose-only effect, or another doubt; inactive = no such curve, though single readings can be large or run the other way; note: potency is the fitted concentration of half-maximal effect
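Whole-lifecycle infectious HCVcc-Cre system; cells 1,000/well, compound then virus (~0.5 moi) added 4 h after plating, 44 h culture. Luciferase read 15 sec following 15 min substrate incubation, room temp.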
MARV entry inh: qHTS for inhibitors of binding or entry into cells for Marburg Virus; Marburg virus pseudotyped entry inhibition, cell reporter; Potency, µM (series often up to 37.8 µM), inactives show at the top dose activity change, negative = inhibition, most hits filed as inhibitors; AID 540276, 2011; 300,000 compounds, 1.8% hits; calls by dose curve; tested in HEK293 cells; note: potency is the fitted concentration of half-maximal effect
LASV entry inh: qHTS for Inhibitors of binding or entry into cells for Lassa Virus | Lassa virus pseudotype entry inhibition, cell reporter | Potency, µM (series often up to 37.9 µM), for the others: top-dose activity change, negative = inhibition, usual class: inhibitors | 300,000 compounds, 1.2% hits | AID 540256, 2011; calls by dose curve; tested in HEK293 cells; note: potency is the fitted concentration of half-maximal effect; nearly all actives have a fitted effect of over 50% in size
FMDV antiviral: High Throughput Screening for Foot and Mouth Disease Virus Antivirals; FMDV antiviral cell-based qHTS; Potency, µM (series often up to 57.9 µM), without a hit: at the top dose activity change, negative = inhibition, actives largely listed as inhibitors; 410,000 compounds, 1.2% hits; AID 1159524, 2015; calls by dose curve; tested in HEK293T cells; note: read-out not given here; potency is the fitted concentration of half-maximal effect; nearly all actives have a fitted effect of over 45% in size
HCMV inh: qHTS Assay for inhibitors of the human cytomegalovirus (HCMV); AID 1259415, 2018; HFF cells, HCMV-luciferase reporter, 72 h; active compounds read low; activity change, negative = inhibition, % at 57.5 µM; 410,000 compounds, 4.5% hits; in the data active = activity change below about -60%; inconclusive = no clear call, values can overlap the other calls; inactive = above about -39%
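Human foreskin fibroblasts infected with luciferase-reporter HCMV at MOI 1 PFU/cell, compounds at two doses. Luciferase measured 72 h post infection; normalized to buffer-only basal and Salinomycin (10uM) controls.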
* hit, by the source's call; [ ] = another dose, or the depositor's remark. % is set by controls: 0 for no effect and ±100 for the full control effect.

`COc1ccc2cc(-c3ccccc3)c(=O)oc2c1` gave HCV inh inconclusive, MARV entry inh inconclusive, LASV entry inh 4.47µM*, FMDV antiviral -19.7% and HCMV inh 0.0.
Screening Cc1cccc2sc(NNC(=O)c3cc(-c4cccs4)nc4ccccc34)nc12 returned HCV inh inconclusive, MARV entry inh -68.8%, LASV entry inh inconclusive, FMDV antiviral inconclusive and HCMV inh -68.4*.
`CC(OC(=O)c1cccc(-n2cnnn2)c1)C(=O)Nc1cccc(Cl)c1` (stereo not drawn) gave HCV inh 8.91µM*, MARV entry inh -10.7%, LASV entry inh inconclusive, FMDV antiviral -1.0% and HCMV inh -27.2.
Screening CCC1CN(CCC(=O)N2CCN(c3ncccn3)CC2)Cc2cc(OC)ccc2O1 (stereo not drawn) returned FMDV antiviral -19.1%.
For CCC[n+]1c2ccccc2cc2ccccc21 the results were HCV inh inconclusive, MARV entry inh inconclusive, LASV entry inh inconclusive, FMDV antiviral inconclusive and HCMV inh -70.0*.
Screening COc1ccc(N(C(=O)c2snc(C(N)=O)c2N)C(C(=O)NC2CCCCC2)c2ccc(F)cc2)c(OC)c1 (stereo not drawn) returned HCV inh -12.6%, MARV entry inh inconclusive, LASV entry inh inconclusive, FMDV antiviral inconclusive and HCMV inh inconclusive.
For Cc1c(C#N)c2ccccc2n1CC(=O)NCc1ccccc1 the results were HCV inh -4.5%, MARV entry inh -19.6%, LASV entry inh -0.6%, FMDV antiviral -24.7% and HCMV inh 39.2.
Clc1cccc(-c2ccc(CNCCSc3nnnn3-c3ccccc3)o2)c1 was read as MARV entry inh -18.3%[46.1 µM], LASV entry inh 3.1%[46.1 µM], FMDV antiviral inconclusive and HCMV inh 1.5.
Screening CN(C)CCCOC(=O)COc1ccc(Br)cc1 returned HCV inh 6.1%, FMDV antiviral -6.0% and HCMV inh 11.5.
Screening CCOc1ccc(C(Nc2cccnc2)c2cc(Cl)c3cccnc3c2O)cc1 (stereo not drawn) returned HCV inh inconclusive, MARV entry inh inconclusive, LASV entry inh inconclusive, FMDV antiviral -13.6% and HCMV inh -93.5*.
`COc1cc(-c2nc(SCC(=O)Nc3ccc4c(c3)OCO4)c(-c3ccccc3)[nH]2)cc(OC)c1OC` gave MARV entry inh inconclusive, LASV entry inh inconclusive, FMDV antiviral 3.1% and HCMV inh inconclusive.
For O=C(CCl)c1ccc2c(c1)CCN2C(=O)C1CCCCC1 the results were HCV inh inconclusive, MARV entry inh inconclusive, LASV entry inh -3.8%[46.1 µM], FMDV antiviral 20µM* and HCMV inh 33.4.
Screening COc1cc2ncn(-c3cc(OCc4ccccc4Cl)c(C(N)=O)s3)c2cc1OC returned LASV entry inh 0.628µM*.
`CC(=O)N1CCN(c2nc3c(F)cc(F)cc3s2)CC1` gave LASV entry inh 1.6%[46.1 µM], FMDV antiviral 48.7% and HCMV inh 103.7.
Screening Cc1cc(C(=O)N/N=C/c2ccc([N+](=O)[O-])s2)c2ccccc2n1 returned HCV inh 11.2µM*, MARV entry inh inconclusive, LASV entry inh inconclusive, FMDV antiviral -16.5% and HCMV inh -70.4*.
For CCc1ccc(NC(=O)CCn2nc(-c3ccccc3OC)c3c(C)cc(C)nc32)cc1 the results were MARV entry inh inconclusive, LASV entry inh inconclusive, FMDV antiviral -21.6% and HCMV inh 12.0.
For Cc1cccc2cc(-c3nc4ccc(C(=O)O)cc4[nH]3)c(=O)oc12 the results were HCV inh 1.5%, MARV entry inh inconclusive, LASV entry inh inconclusive and FMDV antiviral 7.94µM*.
C[C@@H]1CN(C2CCN(C(=O)c3ccccc3)CC2)C[C@H](C)O1 was read as MARV entry inh 0.0%.
c1ccc(-c2cc3c(N4CCCC4)ncnc3s2)cc1 was read as HCV inh 10µM*, MARV entry inh 2.3%[46.1 µM], LASV entry inh -5.6%, FMDV antiviral inconclusive and HCMV inh 73.9.
COc1cc(C)ccc1OCC(=O)Nc1ccccc1N1CCOCC1 was read as HCV inh inconclusive, MARV entry inh -11.6%, LASV entry inh -19.9%, FMDV antiviral -1.8% and HCMV inh -26.0.
For Cc1ccc(C2(c3ccccc3)NC(=O)N(CC(=O)NCc3ccccc3)C2=O)cc1C (stereo not drawn) the results were HCV inh inconclusive, FMDV antiviral -17.4% and HCMV inh -16.5.
